This is one part of a sample in which hits are shown more often than they occur.
ST2 IL33 inh: inhibitors of human ST2 (IL1RL1) binding to IL-33, primary screen, biochemical, AlphaLISA. Interleukin-1 receptor-like 1 (Homo sapiens), Q01638. inhibition, % for hits at 17 µM. 78,000 compounds, 2.3% hits. AlphaLISA ST2-Fc/biotin-IL-33 interaction, 1 h. AID 1259354, 2018; in the data active = inhibition above about 30%
Target sequence (Q01638 whole entry, looked up): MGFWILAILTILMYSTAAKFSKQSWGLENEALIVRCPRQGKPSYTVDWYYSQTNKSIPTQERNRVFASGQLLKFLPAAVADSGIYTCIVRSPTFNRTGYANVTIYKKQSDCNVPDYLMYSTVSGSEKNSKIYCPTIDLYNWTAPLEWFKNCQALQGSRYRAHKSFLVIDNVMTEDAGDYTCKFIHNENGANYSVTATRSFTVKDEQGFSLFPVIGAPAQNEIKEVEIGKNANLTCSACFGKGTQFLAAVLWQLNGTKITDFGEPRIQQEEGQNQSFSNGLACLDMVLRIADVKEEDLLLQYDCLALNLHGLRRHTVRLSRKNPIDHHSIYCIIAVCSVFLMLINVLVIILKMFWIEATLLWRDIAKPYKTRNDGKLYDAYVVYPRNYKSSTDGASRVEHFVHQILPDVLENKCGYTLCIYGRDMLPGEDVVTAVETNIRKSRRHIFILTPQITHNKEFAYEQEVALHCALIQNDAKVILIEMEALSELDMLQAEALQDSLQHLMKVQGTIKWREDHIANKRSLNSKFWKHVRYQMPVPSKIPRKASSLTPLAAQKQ
Numbers without * were called inactive; ! = repeats disagree.

What do the screens show for `CN(CCn1ccc2ccccc21)C(=O)[C@@H](O)c1ccccc1`?
ST2 IL33 inh: inactive

Results for O=C1CN(c2nccc(CCC(F)(F)F)n2)CCN1 ?
ST2 IL33 inh: inactive

Results for O=C(Nc1cccc2nsnc12)c1ccc(-c2ccc(Br)cc2)o1 ?
ST2 IL33 inh: 31%*

What do the screens show for `Cc1cc2ccccc2c(=O)n1CC(=O)NCC(=O)NC1CCCCC1`?
ST2 IL33 inh: inactive

How did CCOC(=O)C1C(=O)C=C(c2ccc(OC)c(OC)c2)CC1c1cccs1 (stereo not given) do in these assays?
ST2 IL33 inh: inactive

Results for CC1(c2ccccc2)CC(C)(C)N2C(=O)C(=O)c3cccc1c32 (stereo not given) ?
ST2 IL33 inh: 33%*

Results for Cc1cc(OCC(O)CNC(C)(C)C)ccc1C(C)C (stereo not given) ?
ST2 IL33 inh: inactive

What do the screens show for `CN1CC(n2cnc(-c3ccccc3)c2-c2ccccc2C(=O)O)CCC1=O` (stereo not given)?
ST2 IL33 inh: inactive

Results for COc1ccccc1NC(=O)CN(C)S(=O)(=O)c1ccccc1 ?
ST2 IL33 inh: inactive

Results for COc1ccc(C2OC(=O)C(C)(C)C(=O)C23CCCCC3)cc1OC (stereo not given) ?
ST2 IL33 inh: inactive

Results for COc1ccc2c(=O)c(-c3ccccc3C)c(C(F)(F)F)oc2c1 ?
ST2 IL33 inh: 75%*

Results for O=C(NCCCN1CCCCC1)c1cc(=O)[nH]c2ccc(S(=O)(=O)N3CCCCCC3)cc12 ?
ST2 IL33 inh: inactive

Results for N#C/C(=C/c1ccc(F)cc1)c1nc(-c2ccccc2)cs1 ?
ST2 IL33 inh: 56%*

How did Cn1cc(C2c3nc[nH]c3CCN2Cc2cccn2-c2nccs2)cn1 (stereo not given) do in these assays?
ST2 IL33 inh: inactive

How did COc1ccc(Nc2ncnc3nc[nH]c23)cc1OC do in these assays?
ST2 IL33 inh: inactive

What do the screens show for `COc1ccc(C(=O)Nc2ccccc2Cl)cc1OC`?
ST2 IL33 inh: inactive

How did COc1ccc(Br)cc1C1N(c2ccc(F)cc2)C(=O)C2CCCN21 (stereo not given) do in these assays?
ST2 IL33 inh: inactive

How did O=[N+]([O-])C=C(c1ccccc1)c1ccccc1 do in these assays?
ST2 IL33 inh: 39%*

What do the screens show for `CN(C(=O)N1c2ccccc2Sc2ccccc21)c1ccccc1`?
ST2 IL33 inh: inactive

What do the screens show for `CC(C)c1nc(CNC(=O)c2coc(COc3ccccc3F)n2)cs1`?
ST2 IL33 inh: inactive

Results for N#C/C(=C\c1ccc(O)cc1O)c1nc2ccccc2[nH]1 ?
ST2 IL33 inh: inactive

What do the screens show for `CCSc1nc2ccc([N+](=O)[O-])cc2[nH]1`?
ST2 IL33 inh: inactive

How did C=CCNC(=O)c1cc2c(=O)n3cccc(C)c3nc2n(CCCn2ccnc2)c1=N do in these assays?
ST2 IL33 inh: 31%*

How did COCCN1CC(C(=O)NCc2ccc(C(F)(F)F)cc2F)CCC1=O (stereo not given) do in these assays?
ST2 IL33 inh: inactive

What do the screens show for `COc1cccc(N2CCN(C3CCC(C)C3)CC2)c1` (stereo not given)?
ST2 IL33 inh: 31%*

What do the screens show for `CC1OC(OC2C(OC3C(O)C(C(=O)O)OC(OC4CCC5(C)C(CCC6(C)C5CCC57OCC8(CCC(C)(C(=O)O)CC85)C(O)CC67C)C4(C)C)C3OC3OC(CO)C(O)C(O)C3O)OC(CO)C(O)C2O)C(O)C(O)C1O` (stereo not given)?
ST2 IL33 inh: inactive

Results for CN(C)S(=O)(=O)c1ccc(C(O)=C2C(=O)C(=O)N(Cc3cccnc3)C2c2ccccc2)cc1 (stereo not given) ?
ST2 IL33 inh: inactive

What do the screens show for `CCc1ccccc1NC(=O)c1ccc([N+](=O)[O-])cc1`?
ST2 IL33 inh: inactive

What do the screens show for `COc1cccc(NC(=O)C(=O)NCc2ccc(C)cc2)c1`?
ST2 IL33 inh: inactive

How did COc1ccc(CN[C@H]2C[C@H]3C(=O)NC[C@@H](CCC(=O)N4CCN(c5ccccn5)CC4)N3C2)cc1 do in these assays?
ST2 IL33 inh: inactive

How did O=C(Nc1ccccc1)N1Cc2[nH]cnc2C[C@H]1c1nc(-c2ccc3ccccc3c2)no1 do in these assays?
ST2 IL33 inh: 38%*

What do the screens show for `c1ccc(C2Oc3ccccc3C3CC(c4cccs4)=NN32)cc1` (stereo not given)?
ST2 IL33 inh: 34%*

What do the screens show for `CC(=O)c1cc(C#N)c(SCc2c(F)cccc2Cl)nc1C`?
ST2 IL33 inh: inactive

How did COc1ccc2nc3oc(C(=O)NCc4cccnc4)cc3cc2c1 do in these assays?
ST2 IL33 inh: inactive

How did N#Cc1c(Nc2ccc(Cl)cc2)[nH]c(=O)c(C#N)c1Nc1ccccc1 do in these assays?
ST2 IL33 inh: inactive

What do the screens show for `O=C(CNS(=O)(=O)c1ccc(Br)s1)N1CCN(Cc2ccccc2)CC1`?
ST2 IL33 inh: inactive

What do the screens show for `COc1ccc(NC(=O)c2coc(=O)c3ccccc23)c(OC)c1`?
ST2 IL33 inh: inactive

How did CC(c1cccs1)N(C)C(=O)Cc1[nH]nc2ccccc12 (stereo not given) do in these assays?
ST2 IL33 inh: inactive

What do the screens show for `C#CCN(C)C1CCN(C(C)=O)CC1`?
ST2 IL33 inh: inactive

Results for CCOC(=O)C1CCCN(C(=O)c2cn(C)c(=O)c3cc(OC)c(OC)cc23)C1 (stereo not given) ?
ST2 IL33 inh: 35%*

Results for CC1CCc2sc(N3C(=O)C4CC=C(Cl)CC4C3=O)c(C#N)c2C1 (stereo not given) ?
ST2 IL33 inh: inactive

How did COc1ccccc1C1C=C(Nc2ccc(C)cc2)C(=O)N1c1ccc(C)cc1 (stereo not given) do in these assays?
ST2 IL33 inh: inactive

How did O=C1OC(c2ccc([N+](=O)[O-])cc2)OC1c1ccccc1 (stereo not given) do in these assays?
ST2 IL33 inh: inactive

What do the screens show for `O=C(N1CCOCC1)N1CCN(C2CCC3(CCNCC3)CC2)CC1`?
ST2 IL33 inh: inactive

What do the screens show for `COc1ccc(S(=O)(=O)Nc2ccc(OC)cc2[N+](=O)[O-])cc1`?
ST2 IL33 inh: inactive

What do the screens show for `CCOc1cccc(CN2CCN(C3CCCC3)C(CCO)C2)c1` (stereo not given)?
ST2 IL33 inh: inactive

How did CC(C)N1CCCN(c2nc(-c3cccnc3)nc3c2cnn3C)CC1 do in these assays?
ST2 IL33 inh: inactive

How did O=C(c1ccco1)N1CCN=C1SCc1ccc(Br)cc1 do in these assays?
ST2 IL33 inh: inactive

What do the screens show for `O=C(NCc1ccccc1Cl)C1CCN(CC2CC=CCC2)CC1` (stereo not given)?
ST2 IL33 inh: inactive

What do the screens show for `O=C(c1ccc(N2C(=O)C3C4C=CC(C4)C3C2=O)cc1)N1CCCCC1` (stereo not given)?
ST2 IL33 inh: inactive

What do the screens show for `CC(=O)Nc1ccc(CN(Cc2ccco2)C(C)C(C)C)cc1` (stereo not given)?
ST2 IL33 inh: inactive

What do the screens show for `O=[N+]([O-])c1ccccc1S(=O)(=O)N1CCOCC1`?
ST2 IL33 inh: inactive

Results for CN(CCC#N)C(=O)COc1ccc2c(c1)C(=O)CC(C)(C)O2 ?
ST2 IL33 inh: inactive

How did O=C(NCc1ccccc1)c1cc(-c2ccc3c(c2)OCO3)on1 do in these assays?
ST2 IL33 inh: inactive

How did OC1CCC(C2CC3CCC2C3)CC1O (stereo not given) do in these assays?
ST2 IL33 inh: inactive

What do the screens show for `N=C1S/C(=C\c2ccccc2F)C(=O)N1c1ccc2c(c1)OCO2`?
ST2 IL33 inh: inactive

What do the screens show for `CC(=O)c1cccc(CNC2CC(C)(C)Cc3c2cnn3-c2ccccc2C)c1` (stereo not given)?
ST2 IL33 inh: inactive

Screening results (PubChem BioAssay)
